The campaign covered roughly 3,300 compounds. Fewer than 10 were called active.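 Rule for the calls: active = growth inhibition above 90% in viable cell count at a single dose; inactive = growth inhibition below 90%.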 These entries were drawn from the full list.

For 56 compounds, growth inhibition and condensed nuclei results are on record in PubChem BioAssay AID770 (SRMLSC, 2007).

This assay is described as follows: HT29 colon tumor cell growth inhibition, primary screen, imaging, high content imaging, 24 h, CellTiter-Glo (AID 770).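 For condensed nuclei: share of cells whose nuclear area falls below control median minus 1.5 SD.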 The note with it: HT29 cell number by imaging, at 10 µM, stronger effect = higher value; for condensed nuclei: measured here: percent cells with condensed nuclei.
The mark [1] stands for this setting: measured here: ATP CellTiter-Glo viability.

Take `CCOC(=O)C(NC=O)(NC(C)(C)C)C(=O)OCC`: the growth inhibition was -28.5% (inactive) and the condensed nuclei was 2.61%. Further, under setting [1], the growth inhibition was -6.54%.
For the compound `Cc1cc(C)n(Cc2cc(C)c(Cn3nc(C)cc3C)cc2C)n1`, the growth inhibition was -26.1% (inactive) and the condensed nuclei amounted to 2.58%. The growth inhibition under setting [1] was -2.81%.
The corresponding values for `CN(C)CCCN1c2ccccc2Sc2ccc(Cl)cc21` are 37.5% (inactive), 5.79% and 25.5%.
As to `COc1cc(-c2nn3c(COc4ccccc4)nnc3s2)cc(OC)c1OC`, the growth inhibition is 56.5% (inactive) and the condensed nuclei came to 5.76%. Moreover, the growth inhibition under setting [1] is 9.54%.
For `COc1cc(C2C(C(=O)c3ccc(C)o3)=C(O)C(=O)N2c2cc(C)on2)cc(OC)c1OC` (stereo not drawn), the growth inhibition is -22% (inactive) and the condensed nuclei is 3.21%. Also, the growth inhibition under setting [1] is -13.1%.
For the compound `CN1CC(=O)Nc2ccc(F)cc2C1=O`, the growth inhibition is 2.67% (inactive) and the condensed nuclei worked out at 13.9%. The growth inhibition under setting [1] was -9.28%.
In the same order, the values of `CC1(C)CC(=O)C2=C(C1)N(Cc1ccco1)C(=O)C2(O)C(F)(F)F` (stereo not drawn) are 11% (inactive), 2.44% and -21.1%.
For `C/C(=N\O)C(=O)NCCCNCCCN(C)C`, the growth inhibition was 28.6% (inactive) and the condensed nuclei amounted to 4.53%. Also, the growth inhibition under setting [1] stood at 10.3%.
As to `CCOC(=O)CC1=NC(=O)CS1`, the growth inhibition is 7.12% (inactive) and the condensed nuclei was found to be 1.37%. For the same compound, under setting [1], the growth inhibition amounted to 1.44%.
The corresponding values for `C=CCN=C(C)C1=C(O)CCC1=O` are -21.7% (inactive), 1.55% and -5.99%.
In the case of `Oc1oc(-c2ccccc2)nc1C=NCc1ccncc1`, the growth inhibition is 2.2% (inactive) and the condensed nuclei worked out at 3.2%. Moreover, the growth inhibition under setting [1] is -2.06%.
As for `COc1cc(C)nc(N(C)S(=O)(=O)c2ccccc2Cl)n1`, the growth inhibition is 7.98% (inactive) and the condensed nuclei turned out to be 3.59%. The growth inhibition under setting [1] was -1.53%.
On to `CCCCSc1nnc(-c2ccc(NC(C)=O)cc2)n1C`, for which the growth inhibition is 14.5% (inactive) and the condensed nuclei came out at 2.33%. Under setting [1], the growth inhibition came to 6.32%.
Turning to `COC(=O)COn1c(SCC(=O)OC)nc2ccccc2c1=O`, the growth inhibition is 39.9% (inactive) and the condensed nuclei came to 2.06%. Under setting [1], the growth inhibition came to -6.12%.
In the same order, the values of `CC(C)Sc1nc(N2CCCC2)c2c(c1C#N)CC(C)(C)OC2` are -32.3% (inactive), 2.77% and -22.9%.
For `COc1ccc(C2CC(=O)C(C=NCCN3CCOCC3)=C(O)C2)cc1` (stereo not drawn), the growth inhibition was 30% (inactive) and the condensed nuclei is 0.91%. In addition, the growth inhibition under setting [1] stood at -14.6%.
Regarding `Cc1ccc2[nH]c3c(N4CCCCCC4)ncnc3c2c1`, the growth inhibition is 74.2% (inactive) and the condensed nuclei worked out at 5.98%. The growth inhibition under setting [1] is 38.6%.
For `CC12CN3CC(C)(CN(C1)C3c1ccc(Cl)cc1Cl)C2O` (stereo not drawn), the growth inhibition is 15% (inactive) and the condensed nuclei was 2.07%. The growth inhibition under setting [1] was 0.64%.
As for `CCOC(=O)NC(Nc1cc(C)on1)(C(F)(F)F)C(F)(F)F`, the growth inhibition was -33.3% (inactive) and the condensed nuclei came to 4.42%. For the same compound, under setting [1], the growth inhibition was -14.8%.
Regarding `COc1cccc(CNc2ncc(Br)cc2Br)c1O`, the growth inhibition is 28.4% (inactive) and the condensed nuclei worked out at 8.79%. Besides, under setting [1], the growth inhibition was 3.03%.
The corresponding values for `CCOC(=O)c1ccc(-n2c(=O)[nH]c3ccccc3c2=O)cc1` are -28.4% (inactive), 4.94% and -4.1%.
The corresponding values for `CCOC(=O)C1=C(C)NC(SCC(=O)Nc2nc(C)cs2)=C(C#N)C1c1cccs1` (stereo not drawn) are 7.8% (inactive), 5.36% and 22.8%.
Regarding `CCN(CC)c1ccc2cc(-c3nnc(-c4ccncc4)o3)c(=O)oc2c1`, the growth inhibition was 100% (active) and the condensed nuclei is 2.72%. In addition, the growth inhibition under setting [1] is -9.78%.
Take `CCOC(=O)NC(O)C(=O)c1cccs1` (stereo not drawn): the growth inhibition is -55.2% (inactive) and the condensed nuclei worked out at 1.51%. Moreover, the growth inhibition under setting [1] is -7.3%.
`COc1ccc(OC)c(C2/C(=C(\O)c3ccc(OC)c(Cl)c3)C(=O)C(=O)N2CCN(C)C)c1` (stereo not drawn): the growth inhibition is -11.2% (inactive) and the condensed nuclei worked out at 3.18%. In addition, the growth inhibition under setting [1] was -7.25%.
Consider `CC1(C)CC(=O)C2=C(C1)N(Cc1ccco1)C(=O)C2(NC(=O)c1cccnc1)C(F)(F)F` (stereo not drawn), for which the growth inhibition is 18.6% (inactive) and the condensed nuclei is 1.91%. Moreover, under setting [1], the growth inhibition worked out at -14.4%.
For the compound `Cc1ccc(NC(=O)Cn2nc(C)c3ccccc3c2=O)cc1`, the growth inhibition was -20% (inactive) and the condensed nuclei was 3.28%. Besides, the growth inhibition under setting [1] is -4.94%.
Turning to `COc1ccc(C=NCCC2(O)CC(C)N(C)CC2C)cc1` (stereo not drawn), the growth inhibition is 22.1% (inactive) and the condensed nuclei was determined as 3.27%. Further, under setting [1], the growth inhibition came to -0.31%.
As to `CNC(=O)CC(C(=O)O)c1ccc(OC(C)C)cc1` (stereo not drawn), the growth inhibition was 14% (inactive) and the condensed nuclei was 2.97%. The growth inhibition under setting [1] was 5.18%.
`Cc1c(/C(O)=C2\C(=O)C(=O)N(CCN(C)C)C2c2cccnc2)cnn1-c1ccccc1` (stereo not drawn): the growth inhibition was 65.4% (inactive) and the condensed nuclei was 7.5%. Also, the growth inhibition under setting [1] came out at 24.8%.
Consider `c1ccc2c(c1)NC(c1ccncc1)n1c-2nc2ccccc21` (stereo not drawn), for which the growth inhibition is 16.4% (inactive) and the condensed nuclei was determined as 3.13%. For the same compound, the growth inhibition under setting [1] was determined as -9.59%.
As to `CN1CCN(CCCN2c3ccccc3Sc3ccc(Cl)cc32)CC1`, the growth inhibition is -25.4% (inactive) and the condensed nuclei amounted to 2.59%. The growth inhibition under setting [1] was -28.5%.
Consider `CSc1nc(N2CCCC2)c2c(c1C#N)CC(C)(C)OC2`, for which the growth inhibition was -22.4% (inactive) and the condensed nuclei was determined as 2.73%. In addition, under setting [1], the growth inhibition came out at -13.8%.
The corresponding values for `COc1ccc2c(c1OC)C(=O)N1c3ccccc3SC21` (stereo not drawn) are -18.9% (inactive), 2.15% and -15.6%.
As for `CCCC(=O)N(Cc1cc2ccccc2[nH]c1=O)c1ccccc1OC`, the growth inhibition was 0.99% (inactive) and the condensed nuclei is 3.75%. Further, under setting [1], the growth inhibition is 5.4%.
Turning to `Cc1ccc(S(=O)(=O)NC(=O)Nc2ncc3c(n2)CC(c2ccco2)CC3=O)cc1` (stereo not drawn), the growth inhibition is -27% (inactive) and the condensed nuclei stood at 2.73%. The growth inhibition under setting [1] is 0.34%.
Take `N#C/C(C(=O)NCc1ccco1)=C1/SC(Cc2ccc(F)cc2)C(=O)N1c1ccccc1` (stereo not drawn): the growth inhibition was 16.5% (inactive) and the condensed nuclei is 7.66%. For the same compound, the growth inhibition under setting [1] is -3.7%.
In the case of `CN1C(=O)c2ccc(N(C)C)cc2C1=O`, the growth inhibition was -24.1% (inactive) and the condensed nuclei worked out at 1.05%. For the same compound, under setting [1], the growth inhibition is -7.32%.
In the case of `Cc1ccc(N2C(=O)CC(Cn3nc(C)cc3C)C2=O)cc1` (stereo not drawn), the growth inhibition is 5.93% (inactive) and the condensed nuclei amounted to 4%. For the same compound, the growth inhibition under setting [1] was -3.3%.
Consider `CC1(C)NC(=O)N(CC(O)COc2cc3ccccc3cc2C(=O)N2CCCCC2)C1=O` (stereo not drawn), for which the growth inhibition is 23.3% (inactive) and the condensed nuclei worked out at 4.21%. For the same compound, the growth inhibition under setting [1] was found to be -6.38%.
In the same order, the values of `CCN(CC)CCNc1nc(-c2ccco2)c2c(c1C#N)CC(C)(C)OC2` are 0.38% (inactive), 4.74% and -1.61%.
The corresponding values for `COC(=O)CSc1nnc(C)c(=O)[nH]1` are -50.8% (inactive), 0.97% and -8.35%.
The corresponding values for `COc1ccc(/C(O)=C2/C(=O)C(=O)N(c3ncccn3)C2c2ccc(OC)c(OC)c2)cc1` (stereo not drawn) are 59.3% (inactive), 4.07% and 10.6%.
Consider `COc1ccc(C(=O)OC(C)CN2CCN(C)CC2)cc1OC` (stereo not drawn), for which the growth inhibition was 28.2% (inactive) and the condensed nuclei worked out at 5.84%. In addition, the growth inhibition under setting [1] was found to be 1.58%.
For `COC(=O)c1ccc(C2/C(=C(/O)c3ccc(OC)cc3)C(=O)C(=O)N2c2cc(C)on2)cc1` (stereo not drawn), the growth inhibition is 8.36% (inactive) and the condensed nuclei was determined as 3.44%. For the same compound, the growth inhibition under setting [1] was 6.44%.
The corresponding values for `c1ccc(N2CCN(c3nc(-c4ccccn4)nc4ccccc34)CC2)cc1` are 4.92% (inactive), 11.6% and -10.8%.
For the compound `O=C1C2ON(c3ccccc3)C(c3cccnc3)C2C(=O)N1Cc1ccccc1` (stereo not drawn), the growth inhibition was 13.7% (inactive) and the condensed nuclei was 2.97%. Further, under setting [1], the growth inhibition was -16.2%.
Regarding `CSc1nncc(=O)[nH]1`, the growth inhibition was -17.8% (inactive) and the condensed nuclei was 1.83%. Also, the growth inhibition under setting [1] is 10.8%.
`Cc1ccc(N2C(=O)CC3(CC4C=CC3C4)C2=O)cc1` (stereo not drawn): the growth inhibition is -2.66% (inactive) and the condensed nuclei came out at 2.87%. Under setting [1], the growth inhibition is 9.8%.
In the same order, the values of `CCCCOc1ccc(CN(C)c2ncnc(N)n2)cc1` are 56% (inactive), 6.77% and 22.5%.
Turning to `COc1ccc(OC)c(NC(=O)CSc2nnc(-c3ccco3)n2-c2ccc(C(=O)O)cc2)c1`, the growth inhibition was 5.68% (inactive) and the condensed nuclei was determined as 4.63%. In addition, under setting [1], the growth inhibition worked out at -8.2%.
For the compound `CN1CCN(CCCN2c3ccccc3Sc3ccc(C(F)(F)F)cc32)CC1`, the growth inhibition is 95.6% (active) and the condensed nuclei is 15.7%. Moreover, the growth inhibition under setting [1] was 87.9%.
As to `N#CC1=C(SCC(=O)c2ccccc2)NC2=C(C(=O)CCC2)C1c1ccco1` (stereo not drawn), the growth inhibition was 77% (inactive) and the condensed nuclei came out at 20.4%. In addition, the growth inhibition under setting [1] turned out to be 12.5%.
The corresponding values for `O=S(=O)(/C=C/c1ccccc1)Nc1ccc2c(c1)OCO2` are -3.8% (inactive), 3.87% and -13.4%.
As to `COc1ccc(S(=O)(=O)N2CCC(N3CCCCC3)CC2)cc1`, the growth inhibition is -21.4% (inactive) and the condensed nuclei was determined as 2.89%. Further, the growth inhibition under setting [1] is 3.08%.
In the same order, the values of `CC(C)OC(=O)CC1=NC(=O)CS1` are -22% (inactive), 3.69% and -8.97%.
